The structures appear in SMILES notation. Results filed as inconclusive are left out. Calls of active or inactive are those of the source. The call rests on the fitted dose curve; in most records, active means well fitted curve in the direction sought with a large enough effect; inconclusive means small, poorly fitted or top-dose-only effect, or another doubt; inactive means no such curve, though single readings can be large; an effect the other way counts as inactive or inconclusive.

Assay [1] has as its target Cytochrome P450 2C19 (Homo sapiens) (UniProt P33261). Description: qHTS Assay for Inhibitors and Substrates of Cytochrome P450 2C19 (AID 899). Further: nearly all actives have a fitted effect of over 60% in size. Further: potency means the concentration at half of the fitted maximal effect. To be noted: recombinant CYP2C19, luciferin-H EGE luminescence; series mostly up to 57.1 µM. In short, it runs like this:
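5 nM human CYP2C19 with 10uM Luciferin-H EGE (at KM) in 50mM KPO4, compound preincubated 10 min at 37C, then NADPH regeneration for 60 min at 37C. Luciferin read by luminescence after detection reagent; normalized to 57uM ketoconazole as full inhibition.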
Background: In qHTS, concentration-response curves come from the screen itself.

The target of assay [2] is Muscarinic acetylcholine receptor M1 (Rattus norvegicus) (UniProt P08482). Description: qHTS Assay for Antagonists of Acetylcholine Muscarinic M1 Receptor: Kinetic Measurement of Intracellular Calcium Response (AID 943). Further: nearly all actives have a fitted effect of over 75% in size. Further: potency means the concentration at half of the fitted maximal effect. To be noted: M1-expressing cells, kinetic intracellular calcium fluorescence; series mostly up to 35.3 µM. Put shortly:
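Antagonism is measured as inhibition of the carbachol-evoked calcium rise in CHO cells transfected with rat M1. Cells are dye-loaded, exposed to compound for 10 min, then stimulated with 100 nM carbachol (EC80).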

For assay [3] the target is unchanged. The assay is described as follows: qHTS Assay for Antagonists of Acetylcholine Muscarinic M1 Receptor: Measurement of IP-One Response (AID 944). Further: nearly all actives have a fitted effect of over 75% in size. Further: potency means the concentration at half of the fitted maximal effect. To be noted: CHO-M1 cells, IP-One HTRF, antagonist mode; series mostly up to 46.1 µM. Put shortly:
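Antagonist mode with rat M1 receptor transfected into CHO cells. Compound is added first for 10 min, carbachol at its EC80 follows for 30 min, and lysis reagents then allow TR-FRET detection of accumulated IP1.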

In assay [4] the target is alpha-glucosidase (Oryza sativa, rice) (UniProt Q653V4). The assay is described as follows: Counterscreen for Glucocerebrosidase Inhibitors: qHTS Assay for Rice alpha-Glucosidase at pH 5.0 (AID 997). The note with it: rice alpha-glucosidase enzyme activity; series mostly up to 76.9 µM. Put shortly: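 Endpoint fluorogenic assay at pH 5.0: compounds (0.7 nM to 77 uM) titrated against 4 nM rice enzyme and 400 uM 4-MU-alpha-glucoside for 20 min at room temperature; NaOH/glycine stop, read ex 365/em 440 nm, Hill-fitted AC50.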
For orientation: A counterscreen serves to expose hits that act by an unwanted route or on another target.

Assay [5] has as its target Alpha-galactosidase (Coffea arabica) (UniProt Q42656). Description: Counterscreen for Glucocerebrosidase Inhibitors: qHTS Assay for Coffee Bean alpha-Galactosidase at pH 5.9 (AID 998). The note with it: coffee bean alpha-galactosidase enzyme assay; series mostly up to 76.9 µM. Put shortly:
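Enzyme 2 nM + cpd (0.7 nM–77 uM titration) + 4-MU-alpha-Gal 80 uM, pH 5.9 citrate/Tween-20, RT 20 min, NaOH/glycine stop pH 10, fluor 365/440. Normalized to no-enzyme and full-activity controls; Hill-fit AC50.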

The nature of assay [6]: qHTS Assay for Identification of Small Molecule Agonists for Thrombopoietin (TPO) Signaling Pathway (AID 917). The note with it: TPO signaling pathway reporter cells, agonist qHTS; series mostly up to 38.5 µM. In short, it runs like this:
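Quantitative HTS for pathway activators: compounds were pin-transferred onto IL-3-starved Ba/F3 cells expressing human TPO receptor, TPO was added at its EC50 (26 pM final), and after 24 hrs at 37 C reporter luciferase was measured.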

The subject of assay [7] is Zika virus NS2B-NS3 protease (linked construct). The assay is described as follows: Primary screen NINDS Rhodamine qHTS for Zika virus inhibitors (AID 1347160). Further: nearly all actives have a fitted effect of over 55% in size. Further: potency means the concentration at half of the fitted maximal effect. The note with it: purified NS2B-NS3 protease, Rhodamine110 substrate fluorescence; series mostly up to 57.1 µM. Put shortly: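 Single-chain NS2B-NS3 protease, 25 nM, pH 8.0; compounds preincubated 15 min. Activity: Rhodamine110 release from 1.5 microM substrate over 15 min, room temperature, data fitted to 4-parameter Hill.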

Assay [8] in a line: OV-KATE Cancer Cell Toxicity qHTS against the NCATS CANVASS Library (AID 1347345). To be noted: OV-KATE cells viability, CellTiter-Glo luminescence, 72 h; series mostly up to 38.3 µM. In short, it runs like this: (§1)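 Bortezomib titration and single-dose wells served as plate controls. Test compounds, 11 points, acted on 1000 cells/well for 72 h at 37 degrees C; CellTiter-Glo luminescence quantified remaining viable cells.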

A short description of assay [9]: UWB1.289 Cancer Cell Toxicity qHTS against the NCATS CANVASS Library (AID 1347347). Further: nearly all actives have a fitted effect of over 60% in size. The note with it: UWB1.289 viability, CellTiter-Glo luminescence, 72 h; series mostly up to 38.3 µM. Put shortly: as §1
Assay [10] can be described thus: OV-SAHO Cancer Cell Toxicity qHTS against the NCATS CANVASS Library (AID 1347348). Further: nearly all actives have a fitted effect of over 55% in size. To be noted: OV-SAHO viability, CellTiter-Glo luminescence, 72 h; series mostly up to 38.3 µM. In short, it runs like this:
as §1

Assay [11] can be described thus: U-118MG Cancer Cell Toxicity qHTS against the NCATS CANVASS Library (AID 1347351). To be noted: U-118MG viability, CellTiter-Glo luminescence, 72 h; series mostly up to 38.3 µM. Put shortly:
as §1

Assay [12] is described as follows: COV-362 Cancer Cell Toxicity qHTS against the NCATS CANVASS Library (AID 1347352). The note with it: COV-362 viability, CellTiter-Glo luminescence, 72 h; series mostly up to 38.3 µM. Put shortly:
(§2)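 First, 1000 cells go into each well and rest for 4 hours. Next, an 11-point dilution range is pinned in. Plates then incubate 72 hours before CellTiter-Glo addition and luminescence reading.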

Assay [13] in a line: A2780 Cisplatin Sensitive Ovarian Cancer Cell Toxicity qHTS against the NCATS CANVASS Library (AID 1347353). Further: nearly all actives have a fitted effect of over 60% in size. To be noted: A2780 ovarian cancer viability, ATPLite luminescence, 72 h; series mostly up to 46.1 µM. In short, it runs like this: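 Cells are plated at 750 per well and rest for 4 hours. Compounds are added across eleven concentrations, and incubated 72 hours before ATP is quantified by luminescence.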

Assay [14] can be described thus: UWB1.289-WTBRCA1 Cancer Cell Toxicity qHTS against the NCATS CANVASS Library (AID 1347354). To be noted: UWB1.289-WTBRCA1 viability, CellTiter-Glo luminescence, 72 h; series mostly up to 38.3 µM. Put shortly:
as §2

A short description of assay [15]: HEK-293 Cancer Cell Toxicity qHTS against the NCATS CANVASS Library (AID 1347355). Further: nearly all actives have a fitted effect of over 65% in size. To be noted: HEK-293 viability, CellTiter-Glo luminescence, 72 h; series mostly up to 46.1 µM. Put shortly: as §2
A short description of assay [16]: HPAF-II 24hr Apoptosis Induction qHTS against the NCATS CANVASS Library (AID 1347356). The note with it: HPAF-II caspase-3/7 Caspase-Glo luminescence; series mostly up to 46.1 µM. In short, it runs like this: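 Cells seeded at 500 per well, then compounds pin-transferred in an 11-point concentration series. After 24 hours at 37 degrees C, Caspase-Glo 3/7 was added and luminescence measured following 15 min at room temperature.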

The nature of assay [17]: HEK293 24hr Apoptosis Induction qHTS against the NCATS CANVASS Library (AID 1347359). To be noted: HEK293 caspase-3/7 activation, Caspase-Glo luminescence; series mostly up to 46.1 µM. Put shortly:
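HEK293 cells, 500 per well, exposed to an 11-point compound series for 24 hours at 37 degrees C. Caspase 3/7 activity read by Caspase-Glo luminescence (DEVD substrate) after 15 min at room temperature.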

The nature of assay [18]: HPAF-II 18hr Apoptosis Induction qHTS against the NCATS CANVASS Library (AID 1347360). The note with it: HPAF-II caspase-3/7 luminescence; series mostly up to 46.1 µM. Put shortly: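 Apoptosis was scored as caspase-3/7 activity in HPAF-II pancreatic cancer cells treated 18 hours with an 11-point concentration series.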
A short description of assay [19]: HEK293 12hr Apoptosis Induction qHTS against the NCATS CANVASS Library (AID 1347361). To be noted: HEK293 caspase-3/7 Caspase-Glo luminescence; series mostly up to 46.1 µM. Put shortly:
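Apoptosis in HEK293 was scored as caspase-3/7 luminescence following 12 h treatment with a compound concentration series in qHTS format.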

The subject of assay [20] is NAD(P)H diaphorase (Clostridium kluyveri). Description: Diaphorse counterscreen qHTS: Assay Interference Panel against the NCATS CANVASS Library (AID 1347362). To be noted: Diaphorase enzyme, resazurin to resorufin fluorescence; series mostly up to 57.5 µM. Put shortly:
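Clostridium kluyveri diaphorase in PBS + 0.01% Tween-20 preincubated 15 min with compounds. Resazurin and NADH then added for 5 min at room temperature in the dark; resorufin fluorescence read (ex 525, em 598).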

Alpha-galactosidase (Coffea arabica), sequence (Q42656 whole entry, looked up): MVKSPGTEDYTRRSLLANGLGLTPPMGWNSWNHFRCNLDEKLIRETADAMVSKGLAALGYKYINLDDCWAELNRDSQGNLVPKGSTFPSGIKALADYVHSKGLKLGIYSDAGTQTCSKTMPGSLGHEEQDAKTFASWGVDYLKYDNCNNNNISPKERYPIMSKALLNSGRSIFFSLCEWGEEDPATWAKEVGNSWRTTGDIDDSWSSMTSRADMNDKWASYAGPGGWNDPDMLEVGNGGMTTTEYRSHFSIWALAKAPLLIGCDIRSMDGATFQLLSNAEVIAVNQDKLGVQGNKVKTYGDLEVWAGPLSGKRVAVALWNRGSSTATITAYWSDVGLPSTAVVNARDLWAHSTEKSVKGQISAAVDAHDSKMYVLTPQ
Cytochrome P450 2C19 (Homo sapiens), sequence (P33261 whole entry, looked up): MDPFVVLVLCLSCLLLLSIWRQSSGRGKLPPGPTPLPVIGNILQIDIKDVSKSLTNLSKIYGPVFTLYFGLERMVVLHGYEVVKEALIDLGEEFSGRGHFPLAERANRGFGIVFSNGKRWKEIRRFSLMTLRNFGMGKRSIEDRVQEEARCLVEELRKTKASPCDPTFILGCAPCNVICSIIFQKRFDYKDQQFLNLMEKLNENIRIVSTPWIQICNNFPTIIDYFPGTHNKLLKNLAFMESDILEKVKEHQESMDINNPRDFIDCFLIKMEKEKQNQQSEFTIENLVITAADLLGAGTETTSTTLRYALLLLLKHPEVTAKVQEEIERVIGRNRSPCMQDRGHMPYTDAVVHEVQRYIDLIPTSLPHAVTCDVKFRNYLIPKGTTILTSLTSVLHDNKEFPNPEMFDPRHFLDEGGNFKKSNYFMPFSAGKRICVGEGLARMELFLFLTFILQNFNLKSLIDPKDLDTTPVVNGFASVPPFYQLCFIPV
Muscarinic acetylcholine receptor M1 (Rattus norvegicus), sequence (P08482 whole entry, looked up): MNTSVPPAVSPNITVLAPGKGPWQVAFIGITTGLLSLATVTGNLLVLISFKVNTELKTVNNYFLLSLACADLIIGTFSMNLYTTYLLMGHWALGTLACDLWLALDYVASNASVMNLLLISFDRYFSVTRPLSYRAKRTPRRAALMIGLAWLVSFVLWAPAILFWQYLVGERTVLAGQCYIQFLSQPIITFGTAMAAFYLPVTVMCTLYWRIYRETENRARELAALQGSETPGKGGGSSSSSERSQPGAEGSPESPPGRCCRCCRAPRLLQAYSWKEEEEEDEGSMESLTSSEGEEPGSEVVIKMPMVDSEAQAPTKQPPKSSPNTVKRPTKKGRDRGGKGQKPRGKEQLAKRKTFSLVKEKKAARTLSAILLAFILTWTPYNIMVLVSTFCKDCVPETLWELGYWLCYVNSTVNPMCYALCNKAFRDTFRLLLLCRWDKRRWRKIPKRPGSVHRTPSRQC

Regarding `NC[C@@H](CC(=O)O)c1ccc(Cl)cc1`, in assay [1], the Potency entry was “inactive”.
With `c1ccc2c(c1)OC[C@@H](C1=NCCN1)O2`, in assay [1], the Potency was 7940 nM (active). Besides, the Potency result in assay [2] and in [3] was “inactive” in each case. Besides, the molecule was classed as inactive in assay [4] and in assay [5].
Turning to `N#CC(C#N)=Cc1ccc([N+](=O)[O-])c(O)c1`, the outcome in assay [6], in assay [4] and in assay [5] was inactive. For the same molecule, the Potency entry in assay [2] and in assay [3] was “inactive” each time.
Regarding `N[C@H](CCP(=O)(O)O)C(=O)O`, the molecule was classed as inactive in [6], in assay [4] and in [5]. For the same molecule, the Potency entry in assay [2] and in assay [3] was “inactive” each time.
For `CCOC(=O)c1ncn2c1[C@H]1CCCN1C(=O)c1cc(OC)ccc1-2`, the Potency result in [1], in assay [2] and in assay [3] was “inactive” throughout. In addition, the outcome in [6], in assay [4] and in [5] was inactive.
On to `O=C1C2CCN(CC2)C1(CO)CO`, for which the Potency in assay [1] was 631 nM (active).
Still for that read-out and setting: with `S=C=Nc1cccc(C2(N3CCCCC3)CCCCC2)c1` the entry was “inactive”.
Take `COC(=O)N1CCN(C(=O)Cc2ccc(Cl)c(Cl)c2)[C@H](CN2CCCC2)C1`: the molecule was called inactive in assay [6], in [4] and in assay [5]. In addition, the Potency entry in [3] was “inactive”.
Regarding `C=C(C)[C@H]1CN[C@H](C(=O)O)[C@@H]1CC(=O)O`, in assay [3], the Potency entry was “inactive”. In addition, the molecule was classed as inactive in assay [4] and in assay [5].
`C[C@H](N)Cc1c[nH]c2ccc(O)cc12`: the molecule was classed as inactive in assay [6], in assay [4] and in assay [5]. The Potency entry in assay [2] and in [3] was “inactive” each time.
As to `O=C1CC[C@@]2(O)[C@H]3Cc4ccc(O)c5c4[C@@]2(CCN3CC2CC2)[C@@H]1O5`, the result in assay [6], in [4] and in assay [5] was inactive. The Potency result in assay [3] was “inactive”.
Regarding `NC[C@H](CP(=O)(O)O)c1ccc(Cl)cc1`, the molecule was classed as inactive in [6], in assay [4] and in [5]. Further, the Potency entry in assay [2] and in [3] was “inactive” throughout.
For `C/C(=C\C=C/[C@@H](C)C(=O)O)[C@H]1CN[C@H](C(=O)O)[C@@H]1CC(=O)O`, the Potency entry in assay [1] was “inactive”.
For the molecule `CC1=C(O)C(=O)[C@H]2O[C@@H]2C1=O`, in assay [1], the Potency was 158 nM (active).
For the molecule `CC[C@]1(C2=NCCN2)Cc2ccccc2O1`, the Potency result in [3] is “inactive”. The outcome in assay [4] and in assay [5] was inactive.
For the molecule `COc1ccc(CNC(=O)/C=C\c2ccc3[nH]cc(CCN(C)C)c3c2)cc1`, the Potency result in [1] and in [3] was “inactive” in each case. Besides, the molecule was called inactive in assay [6], in assay [4] and in assay [5].
As to `C/C(O)=C(/C#N)C(=O)Nc1cc(Br)ccc1Br`, the Potency entry in assay [1] and in assay [2] was “inactive” each time. In addition, the molecule was classed as inactive in assay [6], in assay [4] and in [5].
With `CN1[C@@H]2CC[C@H]1CC(O[C@@H](c1ccccc1)c1ccc(Cl)cc1)C2` (stereo partly specified), the figures for the Potency in assay [2] and in assay [3] were 20 nM (active) and 12.6 nM (active), respectively. For the same molecule, the result in assay [4] and in assay [5] was inactive.
As to `C[C@H](N)Cc1cnc[nH]1`, the Potency result in assay [2] and in [3] was “inactive” throughout. For the same molecule, the molecule was called inactive in [4] and in assay [5].
For the molecule `COC(=O)C1=C2Nc3ccccc3[C@@]23CCN2CC(C(C)=O)C1C[C@H]23` (stereo partly specified), the Potency in [7] was 55300 nM (active). The Potency entry in [8], in [9], in [10], in assay [11], in [12] and in assay [13] was “inactive” each time. The Potency result in [14], in assay [15], in assay [17] and in assay [19] was “inactive” in each case. Besides, the molecule was classed as inactive in assay [16], in [18] and in assay [20].
With `CNCCc1c[nH]c2ccccc12`, the Potency entry in [7], in [8], in [9], in assay [10], in [11] and in [12] was “inactive” each time. In addition, the Potency result in assay [13], in assay [14], in assay [15], in assay [17] and in [19] was “inactive” throughout. The molecule was classed as inactive in assay [16], in assay [18] and in assay [20].

Values taken from PubChem BioAssay (NCATS).
